# PubChem BioAssay (NCATS)
# “And” between values parts separate entries of the source, which are not always exact repeats. Identical values can stand only once. Inconclusive results are not listed. Where a call stands in place of a potency, no number is given. The source made the active and inactive calls. Unless noted, calls come from the whole dose curve; as a rule, active = well fitted curve in the direction sought with a large enough effect; inconclusive = small, poorly fitted or top-dose-only effect, or another doubt; inactive = no such curve, though single readings can be large; an effect the other way counts as inactive or inconclusive.
# Experiments:
# [1] = biological target: Mitogen-activated protein kinase 10 (Mus musculus) (UniProt Q61831); assay: JNK3 AlphaScreen Assay (AID 530; active = well fitted curve in either direction with a large enough effect, not every such curve was filed as active;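 note: kinase came from lysate of stimulated human HepG2 cells; signal reports phosphorylation of biotinylated GST-cJun 1-79 at Ser73 with 10 µM ATP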)
# In short: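 Phosphorylation of biotinylated GST-cJun(1-79) at Ser73 is measured by AlphaScreen proximity luminescence. Enzyme is JNK3 in HepG2 lysates activated with interleukin-1beta and tumor necrosis factor alpha; ATP is 10 uM final.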
# [2] = qHTS Assay for Lipid Storage Modulators (AID 1519; calls by dose curve); settings: Drosophila S3 cells, BODIPY lipid droplet/cell ratio, laser cytometry, cells loaded with oleic acid
# In short: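 Cells seeded at 5,000 per well were treated with compounds over a concentration series and loaded with oleic acid (400 uM, as added). Lipid droplet fluorescence (488 nm excitation, 500-530 nm channel) was read by laser-scanning cytometry and normalized to 20 uM Triacsin C.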
# [3] = biological target: Ubiquitin carboxyl-terminal hydrolase 1 (Homo sapiens) (UniProt O94782); assay: Inhibitors of USP1/UAF1: Pilot qHTS (AID 504865);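 note: rhodamine fluorescence freed from ubiquitin-rhodamine substrate followed over time; top concentration of the series differs between compounds; nearly all actives have a fitted effect of over 35% in size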
# In short: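 USP1/UAF1 complex (1nM) preincubated with compound 15 min at room temperature, then Ub-Rho substrate (150nM final) added. Fluorescence read kinetically at 480/540 nm, 6 reads every 60 seconds. Buffer: 50mM HEPES pH 7.8, 0.5mM EDTA, 0.1 mg/ml BSA, 1mM TCEP, 0.01% Tween-20.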
# [4] = biological target: DNA dC->dU-editing enzyme APOBEC-3G (Homo sapiens) (UniProt Q9HC16); assay: qHTS for inhibitors of Vif-A3G interactions: Validation (AID 588379)
# In short: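 Yellow fluorescence (Ex 488, Em 500-530) of Vif-coexpressing HeLa A3G-eYFP cells, scanned by Acumen cytometer, reports blocked A3G degradation. Cells plated at 700/well overnight at 37 deg C before compound addition, then a further overnight compound incubation at 37 deg C.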
# [5] = tested on: Zika virus NS2B-NS3 protease; assay: Primary screen GU AMC qHTS for Zika virus inhibitors (AID 1347154); note: nearly all actives have a fitted effect of over 70% in size
# In short: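 Unlinked Zika NS2B hydrophilic domain/NS3 protease domain noncovalent complex (25 nM final) in 10 mM Tris-HCl pH 8.0, 0.01% Tween 20, with AMC peptide substrate. Fluorescence (ex 340, em 450 nm) change over 15 min, room temperature; percent inhibition fitted to 4-parameter Hill equation.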
# [6] = Counterscreen qHTS for small molecule stabilizers of the endoplasmic reticulum resident proteome: GLuc-NoTag assay (AID 1508627)
# In short: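 Secreted GLuc lacking the SERCaMP modification is measured in SH-SY5Y cells exposed to compound for 19 h and then to thapsigargin (100 nM, 4 h) to deplete ER calcium; hits retested at 11 concentrations, up to 76.6 uM.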
# [7] = AP1 Signaling Pathway (AID 357; active = well fitted curve in either direction with a large enough effect, not every such curve was filed as active;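 note: ME-180 reporter cells stimulated with EGF at its EC50 level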)
# In short: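 Beta-lactamase reporter under AP-1 response element, ME-180 background. Stimulus: EC50 EGF. Compound exposure 5 h, 37 °C. Detection: CCF4, 2.5 h RT, 460/530 nm. Values: AC50 from titration.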
# [8] = biological target: Cytochrome P450 1A2 (Homo sapiens) (UniProt P05177); assay: p450-cyp1a2 (AID 410; calls by dose curve; note: potency is the fitted concentration of half-maximal effect)
# In short: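 O-Demethylation of luciferin 6' methyl ether by human CYP1A2 is monitored as luciferase luminescence. Substrate sits at Km (100uM); enzyme is 20nM. Values are scaled to 57 uM furafylline as maximal inhibition.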
# [9] = NFAT Signaling Pathway (AID 444; active = well fitted curve in either direction with a large enough effect, not every such curve was filed as active;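 note: carbachol stimulus at about its EC50 of 1 µM final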); settings: Jurkat NFAT-bla M1, carbachol, beta-lactamase ratio, 5 h; at 38 µM (top of the series)
# In short: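 Jurkat cells carrying an NFAT-driven β-lactamase reporter and co-transfected muscarinic M1 receptor were treated with compound plus carbachol (1 uM final, an EC50 level) for 5 h at 37 °C. CCF4 loading followed for 1 h at RT; 460/530 nm ratio gave %activity.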
# [10] = biological target: Glucocorticoid receptor (Homo sapiens) (UniProt P04150); assay: GR-GFP Redistribution (AID 450;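 active = compounds whose dose series gives a full or clear partial fitted curve of increased nuclear translocation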; note: potency is the fitted concentration of half-maximal effect); settings: U2OS GR-GFP nuclear translocation, laser cytometry, 2 h
# [11] = biological target: Glucocorticoid receptor (Homo sapiens) (UniProt P04150); assay: GR-EFC Redistribution (AID 451; calls by dose curve; note: potency is the fitted concentration of half-maximal effect); settings: CHO-K1 GR-EFC translocation, beta-gal luminescence, 2 h
# In short: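 CHO-K1 cells stably expressing nuclear-localized β-gal enzyme acceptor and GR fused C-terminally to the enzyme donor fragment; ligand-driven nuclear translocation restores β-gal by complementation. Compounds titrated up to 46 uM final, 2 h at 37 °C; luminescence read.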
# [12] = biological target: Cytochrome P450 2D6 (Homo sapiens) (UniProt P10635); assay: qHTS Assay for Inhibitors and Substrates of Cytochrome P450 2D6 (AID 891); note: potency is the fitted concentration of half-maximal effect; nearly all actives have a fitted effect of over 60% in size
# In short: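 Luminescent read-out of luciferin formed by 5 nM human CYP2D6 demethylating 30 uM Luciferin-ME EGE (Km level) over 60 min at room temperature after NADPH regeneration addition. Data normalized to full inhibition by 1.43 uM quinidine.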
# [13] = biological target: Muscarinic acetylcholine receptor M1 (Rattus norvegicus) (UniProt P08482); assay: qHTS Assay for Antagonists of Acetylcholine Muscarinic M1 Receptor: Measurement of IP-One Response (AID 944); note: nearly all actives have a fitted effect of over 75% in size
# In short: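 Antagonist mode with rat M1 receptor transfected into CHO cells. Compound is added first for 10 min, carbachol at its EC80 follows for 30 min, and lysis reagents then allow TR-FRET detection of accumulated IP1.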
# [14] = biological target: Pyruvate kinase (Leishmania mexicana) (UniProt Q27686); assay: qHTS Validation Assay for Inhibitors of Leishmania Mexicana Pyruvate Kinase (AID 945)
# In short: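 LmPYK E451W 0.2 nM; 0.5 mM PEP, 0.1 mM ADP, 7 mM MgCl2, 50 mM KCl, imidazole pH 7.2, 0.01% Tween 20, 0.05% BSA; 1 h RT; PKLight luminescence; DMSO-normalized.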
# [15] = biological target: Pyruvate kinase PKM (Homo sapiens) (UniProt P14618); assay: qHTS Assay for Activators of Human Muscle Pyruvate Kinase (AID 954; active = well fitted curve in the direction sought with a large enough effect, not every such curve was filed as active)
# In short: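 ATP production by PKM2 detected via luciferase luminescence after 1 h room-temperature reaction (0.1 nM enzyme, PEP at Km 0.5 mM, ADP 0.1 mM, pH 7.2 imidazole buffer). Inhibition scaled to no-enzyme control; activation referenced to 0.3 nM enzyme wells.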
# [16] = biological target: Alpha-galactosidase (Coffea arabica) (UniProt Q42656); assay: Counterscreen for Glucocerebrosidase Inhibitors: qHTS Assay for Coffee Bean alpha-Galactosidase at pH 4.5 (AID 957)
# In short: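 Enzyme is added first (2 nM final), then compounds titrated from 0.7 nM to 77 uM, then 80 uM 4-methylumbelliferyl alpha-D-galactopyranoside; after 20 min at room temperature a pH 10 NaOH/glycine stop precedes fluorescence reading at 365/440 nm.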
# [17] = biological target: Alpha-galactosidase A (Homo sapiens) (UniProt P06280); assay: Counterscreen for Glucocerebrosidase Inhibitors: qHTS Assay for Human alpha-Galactosidase at pH 4.5 (AID 992)
# In short: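 Fluorogenic 1536-well qHTS at pH 4.5 (citrate, Tween-20): 2 nM enzyme, 80 uM 4-MU-alpha-galactoside, 20 min room temperature, NaOH/glycine stop. Titration 0.7 nM to 77 uM, data normalized to no-enzyme and full-activity controls, Hill-fitted AC50.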
# [18] = biological target: alpha-glucosidase (Oryza sativa, rice) (UniProt Q653V4); assay: Counterscreen for Glucocerebrosidase Inhibitors: qHTS Assay for Rice alpha-Glucosidase at pH 5.0 (AID 997)
# In short: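 Endpoint fluorogenic assay at pH 5.0: compounds (0.7 nM to 77 uM) titrated against 4 nM rice enzyme and 400 uM 4-MU-alpha-glucoside for 20 min at room temperature; NaOH/glycine stop, read ex 365/em 440 nm, Hill-fitted AC50.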
# [19] = biological target: Alpha-galactosidase (Coffea arabica) (UniProt Q42656); assay: Counterscreen for Glucocerebrosidase Inhibitors: qHTS Assay for Coffee Bean alpha-Galactosidase at pH 5.9 (AID 998)
# In short: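 In 50 mM citric acid pH 5.9 with 0.005% Tween-20, coffee bean enzyme hydrolyses 80 uM 4-MU alpha-D-galactopyranoside over 20 min at RT. Activity is normalized to controls; AC50 comes from Hill-modelled concentration-response data.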
# Chain of Glucocorticoid receptor (Homo sapiens) (P04150 whole entry, looked up, the tested form may be a part): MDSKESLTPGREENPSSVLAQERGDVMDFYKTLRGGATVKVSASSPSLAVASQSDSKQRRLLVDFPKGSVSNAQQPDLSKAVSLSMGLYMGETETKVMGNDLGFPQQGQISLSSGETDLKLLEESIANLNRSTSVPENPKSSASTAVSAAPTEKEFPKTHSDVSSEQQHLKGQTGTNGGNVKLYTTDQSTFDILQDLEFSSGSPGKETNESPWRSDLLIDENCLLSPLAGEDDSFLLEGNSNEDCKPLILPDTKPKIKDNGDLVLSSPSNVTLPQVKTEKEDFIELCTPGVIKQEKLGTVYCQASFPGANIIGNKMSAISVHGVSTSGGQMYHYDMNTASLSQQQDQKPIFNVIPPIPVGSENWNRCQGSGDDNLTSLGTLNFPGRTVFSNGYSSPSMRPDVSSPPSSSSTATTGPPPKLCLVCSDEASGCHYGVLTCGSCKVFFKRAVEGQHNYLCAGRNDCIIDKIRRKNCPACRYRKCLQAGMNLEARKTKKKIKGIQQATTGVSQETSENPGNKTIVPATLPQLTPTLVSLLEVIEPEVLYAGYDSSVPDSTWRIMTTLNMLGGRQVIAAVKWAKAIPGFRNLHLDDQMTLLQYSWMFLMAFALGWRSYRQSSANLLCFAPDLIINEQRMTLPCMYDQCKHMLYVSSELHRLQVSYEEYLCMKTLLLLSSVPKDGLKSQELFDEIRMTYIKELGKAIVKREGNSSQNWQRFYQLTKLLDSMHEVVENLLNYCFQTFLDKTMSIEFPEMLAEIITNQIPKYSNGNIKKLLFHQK
# Chain of Cytochrome P450 1A2 (Homo sapiens) (P05177 whole entry, looked up): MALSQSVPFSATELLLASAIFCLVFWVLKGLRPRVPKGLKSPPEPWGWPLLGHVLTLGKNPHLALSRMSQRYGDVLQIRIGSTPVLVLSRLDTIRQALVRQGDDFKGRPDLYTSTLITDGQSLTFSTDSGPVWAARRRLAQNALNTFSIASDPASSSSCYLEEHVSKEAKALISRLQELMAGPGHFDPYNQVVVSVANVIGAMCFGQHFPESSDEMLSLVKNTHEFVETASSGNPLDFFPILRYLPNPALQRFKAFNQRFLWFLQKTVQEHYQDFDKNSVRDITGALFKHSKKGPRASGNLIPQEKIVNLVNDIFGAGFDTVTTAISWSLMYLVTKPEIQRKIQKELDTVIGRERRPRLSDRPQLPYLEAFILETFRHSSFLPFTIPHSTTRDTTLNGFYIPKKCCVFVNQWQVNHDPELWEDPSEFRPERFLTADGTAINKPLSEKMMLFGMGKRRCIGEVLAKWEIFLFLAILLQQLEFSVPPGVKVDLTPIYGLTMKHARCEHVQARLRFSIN
# Chain of Alpha-galactosidase (Coffea arabica) (Q42656 whole entry, looked up): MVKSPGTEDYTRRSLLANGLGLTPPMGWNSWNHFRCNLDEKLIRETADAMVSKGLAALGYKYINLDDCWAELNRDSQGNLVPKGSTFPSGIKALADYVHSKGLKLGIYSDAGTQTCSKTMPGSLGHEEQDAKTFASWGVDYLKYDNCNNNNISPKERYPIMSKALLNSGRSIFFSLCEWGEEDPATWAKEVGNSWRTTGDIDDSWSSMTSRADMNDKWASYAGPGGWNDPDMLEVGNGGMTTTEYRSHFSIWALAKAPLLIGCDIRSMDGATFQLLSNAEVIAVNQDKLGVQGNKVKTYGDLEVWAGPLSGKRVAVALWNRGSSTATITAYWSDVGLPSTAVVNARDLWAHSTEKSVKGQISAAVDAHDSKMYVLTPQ
# Chain of DNA dC->dU-editing enzyme APOBEC-3G (Homo sapiens) (Q9HC16 whole entry, looked up): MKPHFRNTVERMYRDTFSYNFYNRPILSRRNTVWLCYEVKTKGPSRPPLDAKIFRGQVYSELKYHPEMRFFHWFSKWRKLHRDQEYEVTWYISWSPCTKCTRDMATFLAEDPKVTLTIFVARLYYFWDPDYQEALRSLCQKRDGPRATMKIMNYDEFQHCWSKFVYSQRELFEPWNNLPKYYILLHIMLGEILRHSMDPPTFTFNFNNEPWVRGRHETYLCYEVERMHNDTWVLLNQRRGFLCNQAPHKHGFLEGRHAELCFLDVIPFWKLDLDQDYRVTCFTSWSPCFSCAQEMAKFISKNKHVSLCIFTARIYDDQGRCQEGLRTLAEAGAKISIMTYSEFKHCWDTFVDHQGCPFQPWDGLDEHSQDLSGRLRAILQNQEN
# Chain of Pyruvate kinase PKM (Homo sapiens) (P14618 whole entry, looked up): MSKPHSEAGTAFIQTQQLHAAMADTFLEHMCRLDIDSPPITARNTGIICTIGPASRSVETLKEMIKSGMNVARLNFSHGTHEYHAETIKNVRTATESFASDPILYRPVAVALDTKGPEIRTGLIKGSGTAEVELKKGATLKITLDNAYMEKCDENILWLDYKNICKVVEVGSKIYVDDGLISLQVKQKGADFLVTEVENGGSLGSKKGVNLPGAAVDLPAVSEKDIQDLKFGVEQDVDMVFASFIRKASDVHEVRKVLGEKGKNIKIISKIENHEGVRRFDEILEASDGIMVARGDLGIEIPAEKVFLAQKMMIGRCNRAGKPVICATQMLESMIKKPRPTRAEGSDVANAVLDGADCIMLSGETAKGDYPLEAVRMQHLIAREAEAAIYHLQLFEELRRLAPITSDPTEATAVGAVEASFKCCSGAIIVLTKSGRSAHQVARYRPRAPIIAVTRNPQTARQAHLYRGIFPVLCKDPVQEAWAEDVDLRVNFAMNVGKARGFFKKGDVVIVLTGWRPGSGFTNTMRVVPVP
# Chain of Alpha-galactosidase A (Homo sapiens) (P06280 whole entry, looked up): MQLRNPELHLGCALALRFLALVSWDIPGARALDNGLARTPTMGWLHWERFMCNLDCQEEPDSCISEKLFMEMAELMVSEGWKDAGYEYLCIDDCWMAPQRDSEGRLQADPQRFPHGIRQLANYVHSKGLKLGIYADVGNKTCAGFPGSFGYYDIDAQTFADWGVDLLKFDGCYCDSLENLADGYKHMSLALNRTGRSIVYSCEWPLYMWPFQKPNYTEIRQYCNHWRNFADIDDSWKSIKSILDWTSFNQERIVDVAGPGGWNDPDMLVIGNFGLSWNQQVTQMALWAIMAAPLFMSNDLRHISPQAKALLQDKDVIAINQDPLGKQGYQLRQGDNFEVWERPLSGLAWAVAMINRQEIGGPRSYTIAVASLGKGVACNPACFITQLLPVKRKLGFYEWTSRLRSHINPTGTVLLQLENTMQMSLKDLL
# Chain of Muscarinic acetylcholine receptor M1 (Rattus norvegicus) (P08482 whole entry, looked up): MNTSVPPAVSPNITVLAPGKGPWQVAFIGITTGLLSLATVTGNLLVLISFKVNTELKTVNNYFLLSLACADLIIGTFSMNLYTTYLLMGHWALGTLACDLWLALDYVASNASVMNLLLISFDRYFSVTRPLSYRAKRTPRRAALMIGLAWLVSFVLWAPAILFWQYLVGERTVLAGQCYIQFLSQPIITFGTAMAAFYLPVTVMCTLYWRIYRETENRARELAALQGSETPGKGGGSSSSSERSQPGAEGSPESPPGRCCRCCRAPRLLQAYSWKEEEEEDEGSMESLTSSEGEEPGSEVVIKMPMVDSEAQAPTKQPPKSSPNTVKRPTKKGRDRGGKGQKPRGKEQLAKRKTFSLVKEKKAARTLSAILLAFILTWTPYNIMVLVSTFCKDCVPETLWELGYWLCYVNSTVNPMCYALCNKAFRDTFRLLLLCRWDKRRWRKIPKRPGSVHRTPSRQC
# Chain of Cytochrome P450 2D6 (Homo sapiens) (P10635 whole entry, looked up): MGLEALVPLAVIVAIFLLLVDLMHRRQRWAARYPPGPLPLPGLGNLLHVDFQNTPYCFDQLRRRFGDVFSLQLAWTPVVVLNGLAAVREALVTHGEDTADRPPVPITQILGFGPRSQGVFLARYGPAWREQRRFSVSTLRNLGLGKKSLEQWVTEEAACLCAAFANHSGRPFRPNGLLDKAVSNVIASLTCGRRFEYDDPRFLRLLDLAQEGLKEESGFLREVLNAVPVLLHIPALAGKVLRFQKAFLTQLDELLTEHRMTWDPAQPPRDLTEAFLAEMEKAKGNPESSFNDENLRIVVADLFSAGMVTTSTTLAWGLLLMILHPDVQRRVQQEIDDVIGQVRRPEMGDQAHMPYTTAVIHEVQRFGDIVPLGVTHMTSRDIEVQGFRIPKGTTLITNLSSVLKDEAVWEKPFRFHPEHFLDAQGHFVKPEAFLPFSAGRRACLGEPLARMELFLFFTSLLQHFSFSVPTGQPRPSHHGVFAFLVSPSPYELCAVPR
# Chain of Ubiquitin carboxyl-terminal hydrolase 1 (Homo sapiens) (O94782 whole entry, looked up): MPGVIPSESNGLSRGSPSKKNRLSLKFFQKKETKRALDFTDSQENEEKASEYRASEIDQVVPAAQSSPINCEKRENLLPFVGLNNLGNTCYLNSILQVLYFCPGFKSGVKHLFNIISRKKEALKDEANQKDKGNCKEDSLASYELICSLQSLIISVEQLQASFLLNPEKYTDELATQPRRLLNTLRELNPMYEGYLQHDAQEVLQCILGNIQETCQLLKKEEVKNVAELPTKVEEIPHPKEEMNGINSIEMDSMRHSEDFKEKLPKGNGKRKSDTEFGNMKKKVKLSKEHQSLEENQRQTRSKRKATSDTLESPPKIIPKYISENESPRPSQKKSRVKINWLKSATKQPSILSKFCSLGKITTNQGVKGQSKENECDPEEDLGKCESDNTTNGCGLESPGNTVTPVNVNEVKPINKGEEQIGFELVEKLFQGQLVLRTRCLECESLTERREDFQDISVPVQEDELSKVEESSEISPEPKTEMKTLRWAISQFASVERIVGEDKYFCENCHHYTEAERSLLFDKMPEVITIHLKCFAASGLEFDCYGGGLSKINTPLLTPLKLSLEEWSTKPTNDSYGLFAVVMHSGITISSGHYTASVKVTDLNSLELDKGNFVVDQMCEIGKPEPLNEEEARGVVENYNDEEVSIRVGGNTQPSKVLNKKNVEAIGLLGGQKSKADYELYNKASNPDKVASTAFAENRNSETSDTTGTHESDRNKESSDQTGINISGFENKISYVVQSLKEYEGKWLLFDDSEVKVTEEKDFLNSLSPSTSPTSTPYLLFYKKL
compound,measurement,setting,value
CN1C(=O)COc2c(C(=O)N[C@@H]3CN4CCC3CC4)cc(Cl)cc21,outcome,[1],inactive
same,"activity change, negative = inhibition",[2]; at 57.5 µM (top of the series),3.71% (inactive)
same,max response,[2]; measured here: cell count channel max response,5.55%
same,max response,[2]; measured here: lipid channel max response,11.3%
same,Potency,[3],inactive
same,Potency,[4],inactive
same,Potency,[5],inactive
same,Potency,[6],inactive
C[C@H](N)Cc1c[nH]c2ccc(OCc3cccs3)cc12,outcome,[7],inactive
same,Potency,[8],1.58 µM (active) and 126 nM (active)
same,"activity change, negative = inhibition",[9],7.25% (inactive)
same,Potency,[10],> 46 µM (inactive)
same,Potency,[11],> 46 µM (inactive)
same,outcome,[1],inactive
same,Potency,[12],794 nM (active)
same,Potency,[13],inactive
same,outcome,[14],inactive
same,outcome,[15],inactive
same,outcome,[16],inactive
same,outcome,[17],inactive
same,outcome,[18],inactive
same,outcome,[19],inactive
same,Potency,[4],inactive
same,Potency,[5],inactive
same,Potency,[6],inactive
CCCCCOc1c(OC)ccc2cc(C(=O)NCc3ccc4c(c3)OCO4)c(=O)[nH]c12,Potency,[5],inactive
